{"source": "the supplement of paper PMC11537057", "note": "Where a name gives a salt, the structure may show the parent alone. ± gives the standard deviation of the averaged measurements. The full ranking holds about 1,700 compounds; the median of “cell number in HSV-1-infected wells relative to infected DMSO wells (H2B-RFP signal)” is about 100, and the highest 2% start at about 140. Only a selection was taken, and the highest values are over-represented in it overall.", "data": [{"tested_on": "A549 infected with HSV-1", "assay": "cell number in HSV-1-infected wells relative to infected DMSO wells (H2B-RFP signal); higher = more surviving cells (uninfected or antiviral-protected wells give about 200%; low = toxicity)", "conditions": "10 µM; 48 h; MOI: 0.1", "protocol": "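Selleck FDA-approved library (L1300) screened in duplicate at 10 µM on A549 H2B-mRuby cells in 384-well plates, infected with HSV-1 strain 17 YFP-ICP4 at MOI 0.1 one hour before drug addition. Imaged after 2 days at 37°C. Cell growth (H2B-RFP) and infection (ICP4-YFP) are expressed as % of DMSO-treated wells. Hits: growth >90% and infection <20% of DMSO.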", "units": {"cell number in HSV-1-infected wells": "%"}, "values": [{"smiles": "O=NN(CCCl)C(=O)NC1CCCCC1", "note": "[Lomustine]", "cell number in HSV-1-infected wells": "84.7 ± 27"}, {"smiles": "CO/N=C(\\C(=O)N[C@@H]1C(=O)N2C(C(=O)O)=C(COC(C)=O)CS[C@H]12)c1csc(N)n1", "note": "[Cefotaxime sodium]", "cell number in HSV-1-infected wells": "103 ± 12"}, {"smiles": "CC/C=C(\\C(=O)N[C@@H]1C(=O)N2C(C(=O)OCOC(=O)C(C)(C)C)=C(COC(N)=O)CS[C@H]12)c1csc(N)n1", "note": "[Cefcapene Pivoxil Hydrochloride]", "cell number in HSV-1-infected wells": "149.2 ± 0.042"}, {"smiles": "CO/N=C(\\C(=O)N[C@@H]1C(=O)N2C(C(=O)OCOC(=O)C(C)(C)C)=C(/C=C\\c3scnc3C)CS[C@H]12)c1csc(N)n1", "note": "[Cefditoren Pivoxil]", "cell number in HSV-1-infected wells": "110 ± 2.6"}, {"smiles": "CCC(=O)NS(=O)(=O)c1ccc(-c2c(-c3ccccc3)noc2C)cc1", "note": "[Parecoxib]", "cell number in HSV-1-infected wells": "115 ± 8.7"}, {"smiles": "CCC(=O)NS(=O)(=O)c1ccc(-c2c(-c3ccccc3)noc2C)cc1", "note": "[Parecoxib Sodium]", "cell number in HSV-1-infected wells": "89.9 ± 1"}, {"smiles": "CC(=O)NO", "note": "[Acetohydroxamic acid]", "cell number in HSV-1-infected wells": "127 ± 15"}, {"smiles": "Cc1nc(-c2ccc(OCC(C)C)c(C#N)c2)sc1C(=O)O", "note": "[Febuxostat]", "cell number in HSV-1-infected wells": "95.2 ± 11"}, {"smiles": "O=C1[C@@H]2[C@H]3CC[C@H](C3)[C@@H]2C(=O)N1C[C@@H]1CCCC[C@H]1CN1CCN(c2nsc3ccccc23)CC1", "note": "[lurasidone]", "cell number in HSV-1-infected wells": "75.7 ± 27"}, {"smiles": "CN1CCOC(c2ccccc2)c2ccccc2C1", "note": "(stereo unspecified) [Nefopam HCl]", "cell number in HSV-1-infected wells": "120 ± 8.1"}, {"smiles": "CC1(C)C[C@@H]1C(=O)N/C(=C\\CCCCSC[C@H](N)C(=O)O)C(=O)O", "note": "[Cilastatin]", "cell number in HSV-1-infected wells": "99 ± 21"}, {"smiles": "CN(C)C(=O)COC(=O)Cc1ccc(OC(=O)c2ccc(NC(=N)N)cc2)cc1", "note": "[Camostat Mesilate]", "cell number in HSV-1-infected wells": "124 ± 36"}, {"smiles": "Cc1c(C(C)C)c(=O)n(-c2ccccc2)n1C", "note": "[Propyphenazone (4-Isopropylantipyrine)]", "cell number in HSV-1-infected wells": "78.4 ± 2.3"}, {"smiles": "O=C(O)c1cccnc1", "note": "[Nicotinic Acid]", "cell number in HSV-1-infected wells": "93.2 ± 4"}, {"smiles": "Cc1c(NC(=O)c2cccnc2)c(=O)n(-c2ccccc2)n1C", "note": "[Nifenazone]", "cell number in HSV-1-infected wells": "145 ± 5.2"}, {"smiles": "CCCC(CCC)C(N)=O", "note": "[Valpromide]", "cell number in HSV-1-infected wells": "91.6 ± 13"}, {"smiles": "CC(=O)Oc1ccc(C(=C2CCCCC2)c2ccc(OC(C)=O)cc2)cc1", "note": "[Cyclofenil]", "cell number in HSV-1-infected wells": "122 ± 7.6"}, {"smiles": "CNC(=O)c1cnn(-c2nc(N)c3ncn([C@@H]4O[C@H](CO)[C@@H](O)[C@H]4O)c3n2)c1", "note": "[Regadenoson]", "cell number in HSV-1-infected wells": "128 ± 16"}, {"smiles": "Nc1ccc(/N=N/c2ccccc2)c(N)n1", "note": "[Phenazopyridine HCl]", "cell number in HSV-1-infected wells": "121 ± 23"}, {"smiles": "COC(=O)C1=C(C)NC(C)=C(C(=O)OCC(C)C)C1c1ccccc1[N+](=O)[O-]", "note": "(stereo unspecified) [Nisoldipine]", "cell number in HSV-1-infected wells": "92.2 ± 1.4"}, {"smiles": "O=C(O)CSCC(=O)NC1CCSC1=O", "note": "(stereo unspecified) [Erdosteine]", "cell number in HSV-1-infected wells": "121 ± 9.9"}, {"smiles": "CC(=O)NC1CCSC1=O", "note": "(stereo unspecified) [Citiolone]", "cell number in HSV-1-infected wells": "144 ± 26"}, {"smiles": "OC[C@H]1O[C@@H](c2ccc(Cl)c(Cc3ccc(O[C@H]4CCOC4)cc3)c2)[C@H](O)[C@@H](O)[C@@H]1O", "cell number in HSV-1-infected wells": "110 ± 9"}, {"smiles": "CN[C@H]1C(=O)N[C@@H]2Cc3ccc(cc3)Oc3cc4cc(c3O[C@@H]3O[C@H](C(=O)O)[C@@H](O)[C@H](O)[C@H]3NC(=O)CCCCCCCCC(C)C)Oc3ccc(cc3Cl)[C@@H](O)[C@@H]3NC(=O)[C@H](NC(=O)[C@@H]4NC(=O)[C@@H](NC2=O)c2cc(cc(O)c2Cl)Oc2cc1ccc2O)c1ccc(O)c(c1)-c1c(O[C@H]2O[C@H](CO)[C@@H](O)[C@H](O)[C@@H]2O)cc(O)cc1[C@@H](C(=O)NCCCN(C)C)NC3=O", "note": "[Dalbavancin]", "cell number in HSV-1-infected wells": "125 ± 2.5"}, {"smiles": "CSCCNc1nc(SCCC(F)(F)F)nc2c1ncn2[C@@H]1O[C@H](COP(=O)(O)OP(=O)(O)C(Cl)(Cl)P(=O)(O)O)[C@@H](O)[C@H]1O", "note": "[Cangrelor Tetrasodium]", "cell number in HSV-1-infected wells": "99.5 ± 2.3"}, {"smiles": "CN(C)CCCN1c2ccccc2CCc2ccc(Cl)cc21", "note": "[Clomipramine HCl]", "cell number in HSV-1-infected wells": "93 ± 22"}, {"smiles": "CNCCCN1c2ccccc2CCc2ccccc21", "note": "[Desipramine Hydrochloride]", "cell number in HSV-1-infected wells": "163 ± 20"}, {"smiles": "CN(C)CCCN1c2ccccc2CCc2ccccc21", "note": "[Imipramine HCl]", "cell number in HSV-1-infected wells": "134 ± 28"}, {"smiles": "O=C(c1ccc(F)cc1)C1CCN(CCn2c(=O)[nH]c3ccccc3c2=O)CC1", "note": "[Ketanserin]", "cell number in HSV-1-infected wells": "124.4 ± 0.22"}, {"smiles": "COc1cc(NC(C)CCCN)c2ncccc2c1", "note": "(stereo unspecified) [Primaquine Diphosphate]", "cell number in HSV-1-infected wells": "118 ± 8"}, {"smiles": "Cc1cccc(C)c1OCC(=O)N[C@@H](Cc1ccccc1)[C@@H](O)C[C@H](Cc1ccccc1)NC(=O)[C@H](C(C)C)N1CCCNC1=O", "note": "[Lopinavir]", "cell number in HSV-1-infected wells": "85.9 ± 22"}, {"smiles": "NCCNc1ccc(NCCN)c2c1C(=O)c1ccncc1C2=O", "note": "[Pixantrone Maleate]", "cell number in HSV-1-infected wells": "36.1 ± 10"}, {"smiles": "O=C1Nc2ccc(Cl)cc2[C@@](C#CC2CC2)(C(F)(F)F)O1", "note": "[Efavirenz]", "cell number in HSV-1-infected wells": "10.6 ± 3.5"}, {"smiles": "CCOC(CN1CCN(CC(C)C(=O)c2ccccc2)CC1)c1ccccc1", "note": "(stereo unspecified) [Eprazinone 2HCl]", "cell number in HSV-1-infected wells": "108.9 ± 1"}, {"smiles": "CC1=C(/C=C/C(C)=C/C=C/C(C)=C\\C(=O)O)C(C)(C)CCC1", "note": "[Isotretinoin]", "cell number in HSV-1-infected wells": "98.64 ± 0.63"}, {"smiles": "COc1ccc2c(c1)c(CC(=O)O)c(C)n2C(=O)c1ccc(Cl)cc1", "note": "[Indometacin Sodium]", "cell number in HSV-1-infected wells": "69.9 ± 22"}, {"smiles": "COc1ccc2c(c1)c(CC(=O)O)c(C)n2C(=O)c1ccc(Cl)cc1", "note": "[Indomethacin]", "cell number in HSV-1-infected wells": "119 ± 12"}, {"smiles": "COc1ccc(NC(=O)c2ccc(C(=N)N(C)C)cc2)c(C(=O)Nc2ccc(Cl)cn2)c1", "note": "[Betrixaban maleate]", "cell number in HSV-1-infected wells": "130 ± 48"}, {"smiles": "COc1ccc(NC(=O)c2ccc(C(=N)N(C)C)cc2)c(C(=O)Nc2ccc(Cl)cn2)c1", "note": "[Betrixaban]", "cell number in HSV-1-infected wells": "150 ± 40"}, {"smiles": "CCCOC(C(=O)OC1CCN(C)CC1)(c1ccccc1)c1ccccc1", "note": "[Propiverine hydrochloride]", "cell number in HSV-1-infected wells": "102 ± 5"}, {"smiles": "COC(=O)c1ccc2c(C(=Nc3ccc(N(C)C(=O)CN4CCN(C)CC4)cc3)c3ccccc3)c(O)[nH]c2c1", "note": "[Nintedanib Ethanesulfonate Salt]", "cell number in HSV-1-infected wells": "91.8 ± 4.1"}, {"smiles": "CC(C)OC(=O)CCC/C=C\\C[C@@H]1[C@@H](/C=C/C(F)(F)COc2ccccc2)[C@H](O)C[C@@H]1O", "note": "[Tafluprost]", "cell number in HSV-1-infected wells": "83.4 ± 27"}, {"smiles": "CC#CCn1c(N2CCC[C@@H](N)C2)nc2c1c(=O)n(Cc1nc(C)c3ccccc3n1)c(=O)n2C", "note": "[Linagliptin]", "cell number in HSV-1-infected wells": "95.4 ± 6.9"}, {"smiles": "NC(=O)c1cc(N2CC2)c([N+](=O)[O-])cc1[N+](=O)[O-]", "cell number in HSV-1-infected wells": "74.6 ± 11"}, {"smiles": "Cc1c(C(N)=O)cc([N+](=O)[O-])cc1[N+](=O)[O-]", "note": "[Dinitolmide]", "cell number in HSV-1-infected wells": "145 ± 18"}, {"smiles": "NC(=O)c1ccc(I)c([N+](=O)[O-])c1", "note": "[Iniparib (BSI-201)]", "cell number in HSV-1-infected wells": "66.8 ± 6.8"}]}]}
